Data reported in PubChem BioAssay (NCATS).
Results filed as inconclusive are left out. A call without a number means that no potency is given here. Active and inactive are the calls of the source. The call rests on the fitted dose curve; in most records, active means well fitted curve in the direction sought with a large enough effect; inconclusive means small, poorly fitted or top-dose-only effect, or another doubt; inactive means no such curve, though single readings can be large; an effect the other way counts as inactive or inconclusive.

experiment: BET inhibitor-based combinations targeting novel dependencies in MECOM-rearranged (r) AML: UCSD-AML1 cell line (AID 2202235); conditions: UCSD-AML1 AML cells viability, CellTiter-Glo, 48 h; series mostly up to 46 µM; further: nearly all actives have a fitted effect of over 40% in size
In short: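 Seeding density was 500 cells/well, and drug exposure lasted 48 hr under standard culture conditions. Read-out used CellTiter-Glo reagent with a 15 min room-temperature incubation before luminescence measurement; AUC and Z-AUC summarize the normalized responses.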
Potency means the concentration at half of the fitted maximal effect.

SMILES	Potency
COc1ccc(CC2SC(=O)NC2=O)cc1C(=O)NCc1ccc(C(F)(F)F)cc1 (stereo not drawn)	inactive
Nc1nc(N)c2nc(-c3cccc(O)c3)c(-c3cccc(O)c3)nc2n1	inactive
C[N+](C)([O-])CCNc1ccc(NCC[N+](C)(C)[O-])c2c1C(=O)c1c(O)ccc(O)c1C2=O	9.34 µM (active)
CC[C@@H]([C@H](C)O)n1ncn(-c2ccc(N3CCN(c4ccc(OCC5CO[C@@](Cn6cncn6)(c6ccc(F)cc6F)C5)cc4)CC3)cc2)c1=O (stereo partly drawn)	inactive
CC[C@@H](C)[C@H](NC(=O)[C@H](CC1CCCCC1)NC(=O)c1ccno1)C(=O)N1CCC2(CCc3ccccc32)CC1	inactive
CN[C@@H](C)C(=O)N[C@H]1CCCC[C@H]2CC[C@@H](C(=O)N[C@@H](c3ccccc3)c3cn(CCCCc4ccc(CCCCn5cc([C@@H](NC(=O)[C@@H]6CC[C@@H]7CCCC[C@H](NC(=O)[C@H](C)NC)C(=O)N76)c6ccccc6)nn5)cc4)nn3)N2C1=O	0.0037 µM (active)
CCCCc1oc2ccccc2c1C(=O)c1cc(I)c(OCCN(CC)CC)c(I)c1	23.5 µM (active)
CCc1c(O)cc(O)c(C(=O)c2ccc(OCCN3CCOCC3)c(OC)c2)c1CC(=O)N(CCOC)CCOC	0.263 µM (active)
O=C(c1ccc(F)cc1)N1CCC[C@H](c2nc(-c3ccc(F)cc3)no2)C1	inactive
O=C(O)c1c(Cl)c(Cl)c(Cl)c(Cl)c1-c1c2cc(I)c(=O)c(I)c-2oc2c(I)c(O)c(I)cc12	5.9 µM (active)
Cc1ccc(NC(=O)c2ccc(CN3CCN(C)CC3)cc2)cc1Nc1nc(-c2cccnc2)cs1	inactive
Cc1ccc(NC(=O)c2ccc(CN3CCN(C)CC3)cc2)cc1Nc1nccc(-c2cccnc2)n1	inactive
COC(=O)C1C2CC3c4[nH]c5cc(OC)ccc5c4CCN3CC2CC(OC(=O)c2cc(OC)c(OC)c(OC)c2)C1OC (stereo not drawn)	inactive
Cc1nc2ccc(C(=O)N3CCC4(CC3)CC(=O)c3c(cnn3C(C)C)C4)cc2[nH]1	inactive
S=P(N1CC1)(N1CC1)N1CC1	inactive
NC(=O)[C@@H](CCC(F)(F)F)N(Cc1ccc(-c2ncon2)cc1F)S(=O)(=O)c1ccc(Cl)cc1	inactive
Cc1cc2c(F)c(Oc3ncnn4cc(OC[C@@H](C)O)c(C)c34)ccc2[nH]1	inactive
Clc1ccc(COC(Cn2ccnc2)c2ccc(Cl)cc2Cl)c(Cl)c1 (stereo not drawn)	inactive
COc1ccc(-n2c(C)c([N+](=O)[O-])c3ccc(O)cc32)cc1	inactive
O=C(NCCCNc1nc(Nc2cccc(NC(=O)N3CCCC3)c2)ncc1I)c1cccs1	5.25 µM (active)
CCOC(CN1C(=O)[C@](CC(=O)Nc2ccc(C)cc2)(NC(=O)Nc2ccc(C)cc2)c2ccccc21)OCC	inactive

experiment: BET inhibitor-based combinations targeting novel dependencies in MECOM-rearranged (r) AML: AML-191 cell line (AID 2202236; further: nearly all actives have a fitted effect of over 35% in size); conditions: AML-191 viability, CellTiter-Glo luminescence, 48 h; series mostly up to 46 µM
In short: (§1)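 Readout: CellTiter-Glo luminescence. Exposure: 48 h, 11 concentrations, 500 cells/well. Metric: AUC and within-line Z-AUC after DMSO/empty-well normalization.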

SMILES	Potency
COc1ccc(CC2SC(=O)NC2=O)cc1C(=O)NCc1ccc(C(F)(F)F)cc1 (stereo not drawn)	inactive
Nc1nc(N)c2nc(-c3cccc(O)c3)c(-c3cccc(O)c3)nc2n1	18.6 µM (active)
Cc1cccc(CN2CCN(C(c3ccccc3)c3ccc(Cl)cc3)CC2)c1 (stereo not drawn)	inactive
CCCCc1oc2ccccc2c1C(=O)c1cc(I)c(OCCN(CC)CC)c(I)c1	20.9 µM (active)
C=C1C(=O)OC(CCCCCCCC)C1C(=O)O (stereo not drawn)	inactive
CC(=O)Oc1ccccc1C(=O)Nc1ncc([N+](=O)[O-])s1	20.9 µM (active)
CCN(CC)CCCCNc1nc2cc(Cl)c(Cl)cc2nc1-c1ccc(-c2cccs2)s1	26.3 µM (active)
S=P(N1CC1)(N1CC1)N1CC1	26.3 µM (active)
COc1cc2ncn(-c3cc(OCc4ccccc4S(C)(=O)=O)c(C#N)s3)c2cc1OC	inactive
COc1ccc(-n2c(C)c([N+](=O)[O-])c3ccc(O)cc32)cc1	6.61 µM (active)
N#CC(c1ccc(Cl)cc1)c1c(Cl)cc(-n2ncc(=O)[nH]c2=O)cc1Cl (stereo not drawn)	16.6 µM (active)

experiment: BET inhibitor-based combinations targeting novel dependencies in MECOM-rearranged (r) AML: AML-194 cell line (AID 2202237; further: nearly all actives have a fitted effect of over 40% in size); conditions: AML-194 (MECOM-r AML) viability, CellTiter-Glo, 48 h; series mostly up to 46 µM
In short: as §1

SMILES	Potency
COc1ccc(CC2SC(=O)NC2=O)cc1C(=O)NCc1ccc(C(F)(F)F)cc1 (stereo not drawn)	inactive
NC(=O)c1ccc(-c2nc(-c3ccc4c(c3)OCCO4)c(-c3ccccn3)[nH]2)cc1	inactive
Nc1nc(N)c2nc(-c3cccc(O)c3)c(-c3cccc(O)c3)nc2n1	inactive
Cc1cccc(CN2CCN(C(c3ccccc3)c3ccc(Cl)cc3)CC2)c1 (stereo not drawn)	inactive
CC[C@@H](C)[C@H](NC(=O)[C@H](CC1CCCCC1)NC(=O)c1ccno1)C(=O)N1CCC2(CCc3ccccc32)CC1	inactive
NC[C@H]1O[C@H](O[C@@H]2[C@@H](O)[C@@H](O[C@H]3O[C@H](CO)[C@@H](O)[C@H](N)[C@@H]3O)[C@H](N)C[C@@H]2N)[C@H](O)[C@@H](O)[C@H]1O	inactive
C=C1C(=O)OC(CCCCCCCC)C1C(=O)O (stereo not drawn)	inactive
O=C(c1ccc(F)cc1)N1CCC[C@H](c2nc(-c3ccc(F)cc3)no2)C1	inactive
Cc1nc2ccc(C(=O)N3CCC4(CC3)CC(=O)c3c(cnn3C(C)C)C4)cc2[nH]1	inactive
CCc1ccc(CCOc2ccc(CC3SC(=O)NC3=O)cc2)nc1 (stereo not drawn)	5.25 µM (active)
NC(=O)[C@@H](CCC(F)(F)F)N(Cc1ccc(-c2ncon2)cc1F)S(=O)(=O)c1ccc(Cl)cc1	inactive
COc1cc2ncn(-c3cc(OCc4ccccc4S(C)(=O)=O)c(C#N)s3)c2cc1OC	inactive
CCCCCCCc1ccc(CCc2cccc(O)c2C(=O)O)cc1	inactive
Clc1ccc(COC(Cn2ccnc2)c2ccc(Cl)cc2Cl)c(Cl)c1 (stereo not drawn)	26.3 µM (active)
COc1ccc(-n2c(C)c([N+](=O)[O-])c3ccc(O)cc32)cc1	inactive
N#CC(c1ccc(Cl)cc1)c1c(Cl)cc(-n2ncc(=O)[nH]c2=O)cc1Cl (stereo not drawn)	inactive
